% ACh max response data for 37 compounds are collected here from PubChem BioAssay AID2665 (Vanderbilt High Throughput Screening Facility, 2010).

Active and inactive are the calls of the source. No rule for the calls is given here.

Chain of Muscarinic acetylcholine receptor M5 (Homo sapiens) (P08912 whole entry, looked up): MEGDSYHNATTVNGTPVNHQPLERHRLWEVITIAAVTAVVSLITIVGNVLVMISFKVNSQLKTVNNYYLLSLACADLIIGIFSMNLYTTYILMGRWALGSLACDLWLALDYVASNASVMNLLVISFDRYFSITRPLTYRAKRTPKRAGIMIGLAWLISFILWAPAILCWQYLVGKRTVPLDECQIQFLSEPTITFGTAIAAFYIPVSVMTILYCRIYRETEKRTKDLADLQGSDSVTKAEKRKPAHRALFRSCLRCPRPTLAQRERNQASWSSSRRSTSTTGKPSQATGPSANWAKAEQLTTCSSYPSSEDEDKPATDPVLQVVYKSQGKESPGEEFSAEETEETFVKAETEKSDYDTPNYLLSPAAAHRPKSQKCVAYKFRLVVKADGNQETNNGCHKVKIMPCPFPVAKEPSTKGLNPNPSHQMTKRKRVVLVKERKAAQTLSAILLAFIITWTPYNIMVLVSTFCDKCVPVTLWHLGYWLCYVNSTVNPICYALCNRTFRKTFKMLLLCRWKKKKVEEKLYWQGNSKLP

One test deals with Muscarinic acetylcholine receptor M1 (Rattus norvegicus) (UniProt P08482). The experiment in a line: M5 positive allosteric modulators, analog testing, SAR follow-up, CHO cells, calcium, ACh EC10, single 30 µM (AID 2665).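 Also: 100% = response to a maximal acetylcholine concentration.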 The conditions noted are these: rat M1 potentiation, CHO calcium; at 30 µM; stronger effect = higher value.
Regarding `O=C1C(=O)N(Cc2ccc(Br)cc2)c2c(Cl)ccc(Cl)c21`, the % ACh max response amounted to 12.1%.

With `O=C1C(=O)N(Cc2c(F)cccc2F)c2c(Cl)cccc21`, the % ACh max response came to 38.8%.

For the compound `COc1ccc(CN2C(=O)C(=O)c3cc(Cl)ccc32)cc1`, the % ACh max response came to 20.3%.

As for `Cc1ccccc1CN1C(=O)C(=O)c2ccccc21`, the % ACh max response is 43.2%.

Turning to `O=C1C(=O)N(Cc2ccc(C(F)(F)F)cc2)c2c(Cl)cccc21`, the % ACh max response came to 67%.

Another test has as its target Muscarinic acetylcholine receptor M5 (Homo sapiens) (UniProt P08912). The test is described as above. The conditions noted are these: CHO hM5 calcium flux, ACh EC10 potentiation; at 30 µM; stronger effect = higher value. Background: Calcium assays in cells follow changes in intracellular calcium, usually with a dye or a luminescent sensor.
Turning to `CCCOc1ccc(-c2ccc(CN3C(=O)C(=O)c4cc(OC(F)(F)F)ccc43)cc2)cc1`, the % ACh max response was 31.8% (inactive).

Regarding `O=C1C(=O)N(Cc2ccc(C(F)(F)F)cc2)c2ccc(Cl)cc21`, the % ACh max response is 67.4% (active).

Turning to `O=C1C(=O)N(Cc2ccccc2Cl)c2ccc(Cl)cc21`, the % ACh max response was 44.4% (active).

For `O=C1C(=O)N(Cc2ccc(-c3ccc(F)nc3)cc2)c2ccc(OC(F)(F)F)cc21`, the % ACh max response is 78.8% (active).

Turning to `O=C1C(=O)N(Cc2c(F)cccc2F)c2ccc(Cl)cc21`, the % ACh max response was 31.8% (inactive).

For the compound `O=C1C(=O)N(CCc2ccc(Br)cc2)c2ccc(OC(F)(F)F)cc21`, the % ACh max response was 81.1% (active).

Consider `COc1ccc(CN2C(=O)C(=O)c3cc(C)ccc32)cc1`, for which the % ACh max response was 21.2% (inactive).

For `COc1cccc(CN2C(=O)C(=O)c3ccccc32)c1`, the % ACh max response was 28% (inactive).

`Cc1ccc2c(c1)C(=O)C(=O)N2Cc1ccc(C(F)(F)F)cc1`: the % ACh max response was 35.5% (inactive).

Consider `O=C1C(=O)N(Cc2c(F)cccc2F)c2ccccc21`, for which the % ACh max response is 17.4% (inactive).

With `O=C1C(=O)N(Cc2ccc(Br)cc2F)c2c(Cl)ccc(Cl)c21`, the % ACh max response was 12.4% (inactive).

For the compound `COc1ccc(CN2C(=O)C(=O)c3c(Cl)ccc(Cl)c32)cc1`, the % ACh max response was 11.7% (inactive).

As for `O=C1C(=O)N(Cc2ccc(-c3ccsc3)cc2)c2ccc(OC(F)(F)F)cc21`, the % ACh max response was 92.3% (active).

For the compound `O=C1C(=O)N(Cc2c(F)cccc2F)c2c(F)cccc21`, the % ACh max response is 25.1% (inactive).

As to `O=C1C(=O)N(Cc2ccc(C(F)(F)F)cc2)c2ccc(OC(F)(F)F)cc21`, the % ACh max response is 67.2% (active).

As for `Cc1ccccc1CN1C(=O)C(=O)c2cccc(Cl)c21`, the % ACh max response was 32.6% (inactive).

For `O=C1C(=O)N(Cc2ccc(-c3ccccc3)cc2)c2ccc(OC(F)(F)F)cc21`, the % ACh max response was 82.7% (active).

As to `COc1ccccc1-c1ccc(CN2C(=O)C(=O)c3cc(OC(F)(F)F)ccc32)cc1`, the % ACh max response was 72.6% (active).

As to `COc1ccc(CCN2C(=O)C(=O)c3cc(OC(F)(F)F)ccc32)cc1`, the % ACh max response was 88.3% (active).

For `O=C1C(=O)N(Cc2ccccc2F)c2ccc(Cl)cc21`, the % ACh max response was 36.3% (inactive).

In the case of `COc1ccc(CCN2C(=O)C(=O)c3ccccc32)cc1`, the % ACh max response is 51.7% (active).

On to `O=C1C(=O)N(Cc2ccccc2F)c2c(Cl)cccc21`, for which the % ACh max response is 49.5% (active).

Regarding `O=C1C(=O)N(Cc2ccc(-c3ccc(Cl)cc3)cc2)c2ccccc21`, the % ACh max response is 6.53% (active).

As for `O=C1C(=O)N(Cc2ccccc2C(F)(F)F)c2c(Cl)ccc(Cl)c21`, the % ACh max response was 16% (inactive).

`O=C1C(=O)N(Cc2ccc(-c3ccc(Cl)c(Cl)c3)cc2)c2ccc(OC(F)(F)F)cc21`: the % ACh max response was 73.5% (active).

Consider `O=C1C(=O)N(Cc2ccccc2F)c2c(Cl)ccc(Cl)c21`, for which the % ACh max response is 14.7% (inactive).

In the case of `O=C1C(=O)N(Cc2ccc(-c3ccc(Cl)cc3)cc2)c2ccc(OC(F)(F)F)cc21`, the % ACh max response was 45.5% (active).

Consider `Cc1ccccc1CN1C(=O)C(=O)c2cc(OC(F)(F)F)ccc21`, for which the % ACh max response was 60% (active).

As for `O=C1C(=O)N(Cc2ccc(Br)cc2)c2c(Cl)ccc(Cl)c21`, the % ACh max response is 20.7% (inactive).

For `Cn1cc(-c2ccc(CN3C(=O)C(=O)c4cc(OC(F)(F)F)ccc43)cc2)cn1`, the % ACh max response was 86.8% (active).

Take `O=C1C(=O)N(Cc2c(F)cccc2F)c2c(Cl)cccc21`: the % ACh max response is 23.6% (inactive).

Consider `COc1ccc(CN2C(=O)C(=O)c3cc(Cl)ccc32)cc1`, for which the % ACh max response was 32.6% (inactive).

Take `Cc1ccccc1CN1C(=O)C(=O)c2ccccc21`: the % ACh max response was 36.3% (active).

Turning to `O=C1C(=O)N(Cc2ccc(-c3cc(F)ccc3F)cc2)c2ccc(OC(F)(F)F)cc21`, the % ACh max response is 80.9% (active).

As for `O=C1C(=O)N(Cc2ccc(-c3ccc(Cl)nc3)cc2)c2ccc(OC(F)(F)F)cc21`, the % ACh max response was 88.2% (active).

Regarding `O=C1C(=O)N(Cc2ccc(C(F)(F)F)cc2)c2c(Cl)cccc21`, the % ACh max response is 70.8% (active).

With `COc1ccc(-c2ccc(CN3C(=O)C(=O)c4cc(OC(F)(F)F)ccc43)cc2)cc1`, the % ACh max response is 46% (active).
